Compound activity: PubChem, National Center for Advancing Translational Sciences (NCATS)
Cycloheximide cs – counter-screen for Shiga toxin inhibitors: cycloheximide protein synthesis inhibition; 12% of 300,000 active; max response, %; AID 2314; cell reporter, cycloheximide protein synthesis inhibition counterscreen; in the data active means max response mostly above about 13%, no sharp cut-off; inactive means mostly below about 14%; further: read at 38.3 µM for the half of the compounds with a filed dose; 0% is about no effect
Shiga toxin inh – Shiga toxin inhibition; inhibition, % at 38.7 µM; Vero cells, Shiga toxin protein synthesis inhibition reporter; 9.2% of 290,000 active; in the data active means inhibition mostly above about 28%, no sharp cut-off; inactive means mostly below about 43%; further: 0% is about no effect
Pf growth 48h – inhibits P. falciparum growth in the first generation, 48 h; Potency, µM (highest dose often 28.7 µM), without a hit: at the top dose activity change, negative = inhibition, actives largely listed as inhibitors; P. falciparum luciferase growth in erythrocytes, 48 h; AID 504832; 5.9% of 310,000 active; further: potency means the concentration at half of the fitted maximal effect; on the % scale 0 is the no-effect control and ±100 the full control effect
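A one-generation exposure of luciferase-tagged malaria parasites in RPMI 1640/Albumax erythrocyte culture, 37 C and 5% CO2. Inhibition is inferred from decreased luminescence after adding detection reagent.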
Pf growth 96h – inhibits malaria parasite growth, 96 h. Potency, µM (doses to about 28.7 µM), inactives show at the top dose activity change, negative = inhibition, most hits filed as inhibitors. AID 504834. P. falciparum luciferase reporter growth, 96 h. 6.9% of 320,000 active; further: potency means the concentration at half of the fitted maximal effect; on the % scale 0 is the no-effect control and ±100 the full control effect
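Readout is luminescence from an integrated firefly luciferase in P. falciparum. Red cells, 2% hematocrit and 0.05% parasitemia final, were cultured with compound through two parasite generations (96 hours) at 37 C, 5% CO2.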
NS1 function inh – influenza NS1 inhibition | Potency, µM (highest dose often 46.1 µM), for the others: top-dose activity, positive = more growth | 0.4% of 270,000 active | AID 2326; calls by dose curve; further: potency means the concentration at half of the fitted maximal effect; actives are rising curves; nearly all actives have a fitted effect of over 50% in size
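S. cerevisiae expressing influenza A NS1, grown in glucose, washed, then diluted 1:100 into pH 6.0 -URA galactose medium with 23 nl compound. Growth recovery read as OD600; NS1-free strain serves as control.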
Giardia FBPA inh – Giardia lamblia aldolase inhibition; purified Giardia FBPA; 0.71% of 290,000 active; Potency, µM (doses to about 59.6 µM), for the others: at the highest dose activity, negative = inhibition, most hits filed as inhibitors; A8B2U2; further: potency means the concentration at half of the fitted maximal effect; on the % scale 0 is the no-effect control and ±100 the full control effect; nearly all actives have a fitted effect of over 55% in size
Target sequence (A8B2U2 whole entry, looked up): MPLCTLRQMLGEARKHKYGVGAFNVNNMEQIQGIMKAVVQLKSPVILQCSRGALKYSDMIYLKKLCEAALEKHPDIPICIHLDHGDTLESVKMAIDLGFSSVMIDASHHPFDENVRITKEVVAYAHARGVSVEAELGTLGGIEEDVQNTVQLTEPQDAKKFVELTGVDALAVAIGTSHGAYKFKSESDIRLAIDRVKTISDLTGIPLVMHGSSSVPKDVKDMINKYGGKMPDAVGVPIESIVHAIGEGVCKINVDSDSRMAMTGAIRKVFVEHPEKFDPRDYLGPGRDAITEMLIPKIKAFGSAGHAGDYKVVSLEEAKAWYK
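40 nM FBPA preincubated 10 min at RT with compound (up to 57.5 uM final), then substrate plus GAPDH/TPI/NAD/arsenate coupling and diaphorase/resazurin added. Fluorescence read after 20 min at RT, 525/598 nm.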
Numbers without * were called inactive; i = inactive; ? = inconclusive; nt = no result given; ! = a repeat was not active; [ ] = dose if it differs, or a comment. Sampled rows, rich in hits. Any-hit rate of the full collection: about 21%. Unless noted, the call rests on the fitted dose curve; in most records, active means well fitted curve in the direction sought with a large enough effect; inconclusive means small, poorly fitted or top-dose-only effect, or another doubt; inactive means no such curve, though single readings can be large; an effect the other way counts as inactive or inconclusive.

SMILES | Cycloheximide cs | Shiga toxin inh | Pf growth 48h | Pf growth 96h | NS1 function inh | Giardia FBPA inh
CSCC(=O)N1CCCC(CNC(=O)c2ccc(-c3ccccc3)cc2)C1 (stereo not given) | 12* | 22 | ? | 21% | -4% | -10%
CCCOc1ccccc1NC(=O)/C=C/C(N)=O | 13* | -3 | nt | 8% | -222% | 0%
Cc1ccc(Cc2cc(-c3ccc(C)cc3)n[nH]c2=O)cc1 | 40* | 52* | 16% | 32% | -2% | 4%
CCOC(=O)c1c(NC(=O)CN2C(=O)CN(C)C2=O)sc(C)c1C | 0 | 2 | -15% | ? | nt | 1%
Cc1ccc(-c2cc(C(=O)N/N=C/c3c[nH]c4ccccc34)[nH]n2)cc1 | 47* | 51* | -3% | -12% | -1% | 7%
Cc1cccc(NC2=C(NCCO)C(=O)c3ccccc3C2=O)c1 | 2 | 25 | 4.7µM* | -14% | -23% | ?
Nc1cc(=O)[nH]c(SCC(=O)N2N=C(c3ccc4ccccc4c3)CC2c2ccccc2)n1 (stereo not given) | -2 | -5 | ? | ? | -12% | -6%
Cc1ccc(NC2Nc3cc(C)nn3S2)c(C)c1 (stereo not given) | 57* | 83* | 254% | -6% | nt | 0%
CC(C)(C)c1cc(Br)c(O)c(CN(Cc2cc(C(C)(C)C)cc(Br)c2O)C2CCCCC2)c1 | nt | nt | nt | nt | -13% | nt
Cc1[nH]c2ccccc2c1C(=O)C(C)OC(=O)C1CCC1 (stereo not given) | nt | nt | 4% | ? | nt | nt
Cc1ccccc1-c1nc(CS(=O)(=O)CC(=O)NCc2ccc(F)cc2)c(C)o1 | 0 | 2 | 16% | 3% | -11% | 16%
Cc1sc2ncn(CC(=O)NCC(=O)N3CCN(c4ccccc4F)CC3)c(=O)c2c1C | 1 | -4 | 39% | 7% | -1% | 2%
CC(C)C[C@@H](CC(=O)N[C@@H](CCC(=O)O)CC(=O)O)NC(=O)[C@@H]1CCCC[C@H]1NC(=O)C[C@H](CCCN)NC(=O)C[C@H](Cc1ccccc1)NC(=O)[C@@H]1CCCC[C@H]1N | nt | nt | nt | nt | nt | -8%
CN(Cc1ccco1)c1ccnc(-c2cccnc2)n1 | nt | nt | nt | nt | nt | -10%
COC(=O)C1=C(c2ccccc2OCc2ccccc2)C[C@@H]2CC[C@H]1N2C(=O)NCc1cccc(F)c1 | nt | nt | 9.3µM* | ? | nt | nt
COCc1nnc(NC(=O)c2ccc(OC)cc2OC)s1 | 47* | 104* | 106% | 50% | -4% | -4%
COc1ccc(-n2cnnc2SCC(=O)N2CCN(c3ccccc3)CC2)cc1 | 6 | -8 | nt | -28% | ? | -1%
CC(OC(=O)c1cc(=O)[nH]c2ccccc12)C(=O)NC1CCCC1 (stereo not given) | nt | nt | 6% | 28% | nt | nt
COc1cc(/C=C2\CCn3c2nc2cc(C(=O)O)ccc2c3=O)ccc1OC(F)F | -2 | 1 | nt | -27% | -1% | -28%
N/C(=N/OC(=O)c1ccc(Cl)cc1)c1ncc([N+](=O)[O-])s1 | 26* | 66* | ? | ? | -5% | 2%
CCOC(=O)C1(Cc2ccc(OC)cc2)CCN(C(=O)c2cncs2)CC1 | 16* | 31 | -7% | ? | -5% | 0%
CN(C)/C=C/C(=O)c1ccc(OCCN(C)c2ccccn2)cc1 | -3 | -3 | 12%[0.00184 µM] | -18% | -60% | -3%
Cn1c(=N)n(CC(=O)c2ccc(F)cc2)c2ccccc21 | 37* | 68* | nt | 191% | -5% | 12%
Clc1ccc(CN2C3=NCCCN3c3ccccc32)c(Cl)c1 | -3 | -5 | ? | 1µM* | -3% | -3%
CSc1nnc(-c2cnccn2)n1CCCN1CCCC1=O | -4 | 3 | 0% | 7.4µM* | -7% | -7%
SMILES | Cycloheximide cs | Shiga toxin inh | Pf growth 48h | Pf growth 96h | NS1 function inh | Giardia FBPA inh
Cc1ccccc1OC(C)C(=O)Nc1ccc2c(c1)OCO2 (stereo not given) | 15 | -19 | -3% | ? | -29% | nt
O=C(N/N=C/c1ccoc1)c1ccccc1 | 37* | 61* | 0% | ? | 12% | -3%
CC(=O)Nc1ccc(OCC(O)Cn2c(C)nc3ccccc32)cc1 (stereo not given) | 9 | -13 | nt | 30% | 0% | -8%
O=C(N/N=C/c1ccoc1)c1ccc(Cl)cc1 | -3 | -14 | 2.6µM* | ? | -5% | nt
CCCn1c(N)c(N(CCOC)C(=O)c2cc(C)cc(C)c2)c(=O)[nH]c1=O | -3 | 11 | 18% | 61% | -1% | -4%
O=C1c2ccccc2NC(c2cccc(F)c2)N1Cc1ccco1 (stereo not given) | 2 | 13 | -18% | ? | -9% | 3%
COc1ccc(CC(=O)O/N=C(\N)c2ccccn2)cc1 | 64* | 75* | 131% | 0% | 1% | 1%
COC(=O)/C(=N/Nc1ccc(C)cc1)N1CCCc2ccccc21 | -2 | -10 | ? | 12µM* | -9% | ?
Cc1c(C(=O)OCc2ccccc2)[nH]c2c1C(=O)CC(c1ccco1)C2 (stereo not given) | -3 | -8 | 1.5µM* | 3% | 0% | 2%
O=C(OCC1CC(c2ccccn2)=NO1)c1ccc(Br)cc1 (stereo not given) | 56* | 41 | 26% | -2% | -92% | 2%
O=C(CN1CCN(c2ccc(Cl)cc2[N+](=O)[O-])CC1)N1CCOCC1 | -2 | -12 | -29% | 8% | 6% | 3%
O=C(C(=O)N1CCN(c2cccc(Cl)c2)CC1)c1cn(CC(=O)N2CCOCC2)c2ccccc12 | -14 | -10 | ? | ? | -6% | nt
COc1ccc(Cn2nnnc2C(c2ccccc2)N2CCN(C3CCCC3)CC2)cc1 (stereo not given) | -4 | 3 | ? | 16% | -4% | -19%
O=S(=O)(NNc1ccc(Cl)nn1)c1ccc(F)cc1 | 8 | 3 | -19% | 0% | 17% | ?
CC(Oc1ccc(F)cc1)C(=O)Nc1cc(S(=O)(=O)N2CCOCC2)ccc1N1CCCC1 (stereo not given) | -2 | 15 | 3% | ? | 5% | 7%
CC(=O)Nc1ccc(OCC(O)Cn2ccnc2)cc1 (stereo not given) | 35* | 78* | 51% | 0% | -2% | -1%
COc1ccc(-c2cc(=O)c3c(O)c(OC)c(OC)c(OC)c3o2)cc1 | nt | nt | nt | nt | nt | -4%
COc1cc(C(=O)Oc2cccc(Nc3ncnc4ccccc34)c2)cc(OC)c1OC | 8 | 16 | ? | 0% | -2% | -4%
O=C(O)c1cc([N+](=O)[O-])c(Sc2nc3ccccc3[nH]2)c([N+](=O)[O-])c1 | -4 | 21 | nt | 338% | 7% | -4%
Cc1nc(NC(=O)c2ccc(Cl)cc2)sc1Cc1ccc2c(c1)OCO2 | 8 | 13 | ? | ? | 9% | -2%
CCOC(=O)C1=C(c2ccccc2)O/C(=C(\C(=O)OC)C(F)(F)F)S1 | 0 | -4 | nt | 9.3µM* | 4% | 2%
Cc1ccc(OCCN(C)C(=O)c2cc(COc3ccc(F)cc3F)on2)cc1 | 13* | 33 | 0% | 23% | 0% | 2%
O=C(CSC1CN(C(c2ccccc2)c2ccccc2)C1)N/N=C/c1ccccc1 | 1 | -8 | ? | ? | -11% | -9%
COCc1ccc(C(=O)N(C)CC2CCCN(CCc3ccc(Cl)cc3)C2)o1 (stereo not given) | -4 | -3 | 0% | 1% | 10% | nt
CCOc1ccc(-c2nc(CN3CCCC(C(=O)N4CCOCC4)C3)c(C)o2)cc1 (stereo not given) | 18* | 31* | ? | 92% | 4% | -7%
Cc1ccc(C)c(NC(=O)C2CCCN(S(=O)(=O)c3c(C)nn(C)c3C)C2)c1 (stereo not given) | 7 | -14 | -26% | 2.9µM* | -4% | 10%
O=C(c1ccccc1Sc1ccccc1[N+](=O)[O-])N1CCCCC1 | -2 | 7 | ? | ? | 0% | -11%
